{"source": "PubChem BioAssay AID651661", "about": "(Broad Institute, 2012)", "note": "Among all 350,000 compounds or so, about 2,300 (0.66%) were called active. The entries come from a sample that favours actives as a whole. Values without a mark were called inactive.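 How the source made its calls: active means mean inhibition of at least 50% after viability correction, with every replicate also passing that limit; inconclusive means mean reaches 50% but only one of two replicates passes; inactive means the rest.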"}
{"assay": "blockers of EWS/Fli transcriptional output – A673 cells, NR0B1 luciferase, luminescence, MLPCN library, primary screen (AID 651661);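 further: firefly luciferase signal divided by Alamar Blue viability fluorescence both relative to DMSO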", "conditions": "A673 NR0B1-luciferase reporter, viability-normalised; at 12.6 µM; hits give high values"}
{"smiles": "CO[C@H](C(=O)N(C)C[C@@H]1OCc2ccccc2-c2c(n(C)c3ccccc23)C(=O)N([C@@H](C)CO)C[C@H]1C)c1ccccc1", "inhibition": "8.3%"}
{"smiles": "Cc1nc(N=C(N)N)nc2c(C)cccc12", "inhibition": "34.9%"}
{"smiles": "Cc1ccccc1S(=O)(=O)Nc1ccc2c(c1)C(=O)N(C)[C@@H]1CC[C@@H](CC(=O)O)O[C@@H]1CO2", "inhibition": "2.06%"}
{"smiles": "COc1ccc(-c2nc3c(s2)CCc2onc(-c4ccc(Br)cc4)c2-3)cc1", "inhibition": "24.2%"}
{"smiles": "CCNC(=O)C[C@@H]1CC[C@@H]2[C@@H](COc3ccc(NC(=O)Nc4ccccc4F)cc3C(=O)N2C)O1", "inhibition": "-3.28%"}
{"smiles": "CN(c1ccc2nc3ccccc3c(=O)n2n1)C1CCCCC1", "inhibition": "84.9% (active)"}
{"smiles": "Cc1cccc(CS(=O)(=O)c2ncc(Cl)c(C(=O)Nc3ccc(F)cc3)n2)c1", "inhibition": "60.6% (active)"}
{"smiles": "C[C@H]1CN([C@@H](C)CO)C(=O)c2cccc(NS(=O)(=O)c3ccc(F)cc3)c2O[C@@H]1CN(C)C", "inhibition": "1.9%"}
{"smiles": "CCN(CC)CCCNC(=O)c1cc2c(=O)[nH]c3ccc(C)cc3c2s1", "inhibition": "7.57%"}
{"smiles": "COc1ccc(/C=C2\\SC(=S)N(CCCC(=O)NC3CCCC3)C2=O)cc1OC", "inhibition": "55.1% (active)"}
{"smiles": "COc1ccc2c3c(n(C)c2c1)[C@H](CO)N(Cc1ccccc1Cl)CC31CN(C(=O)CN(C)C)C1", "inhibition": "6.01%"}
{"smiles": "C[C@@H]1CN([C@H](C)CO)C(=O)c2cc(NC(=O)Nc3ccc(C(F)(F)F)cc3)ccc2O[C@@H](C)CCCCO[C@@H]1CN(C)Cc1ccc(C(F)(F)F)cc1", "inhibition": "-13.8%"}
{"smiles": "C[C@H](O)C#Cc1ccc2c(c1)O[C@@H](CN(C)CC1CCCC1)[C@H](C)CN([C@@H](C)CO)S2(=O)=O", "inhibition": "-1.43%"}
{"smiles": "COCC(=O)N1[C@H](CO)[C@H](c2ccccc2)C12CN(C(=O)NC1CCCCC1)C2", "inhibition": "-12.4%"}
{"smiles": "CNC(=O)C[C@H]1CC[C@H]2[C@H](COc3ccc(NC(=O)Nc4cccc(C)c4)cc3C(=O)N2C)O1", "inhibition": "-11.4%"}
{"smiles": "O=C(NC[C@@H]1[C@@H](c2ccccc2)[C@H](CO)N1C(=O)C1CCC1)NC1CCCC1", "inhibition": "14.7%"}
{"smiles": "CC(C)NC(=O)N1[C@@H]2CN(C(=O)C3CCCCC3)c3ccccc3[C@@H]2[C@@H]1CO", "inhibition": "1.34%"}
{"smiles": "COc1cccc(NC(=O)C[C@@H]2CC[C@H]3[C@@H](COc4ccc(NC(=O)C5CCC5)cc4C(=O)N3C)O2)c1", "inhibition": "-3.34%"}
{"smiles": "COc1ccc(NC(=O)CCCC(=O)c2ccccc2)cc1", "inhibition": "10.3%"}
{"smiles": "C[C@H](CO)N1C[C@H](C)[C@@H](CN(C)C(=O)C2CCCCC2)OCCCC[C@H](C)Oc2ccc(N(C)C)cc2C1=O", "inhibition": "-2.95%"}
{"smiles": "O=C(C1CCCCC1)N1CC(=O)N2[C@H](CO)[C@@H](c3ccc(-c4ccccc4F)cc3)[C@@H]2C1", "inhibition": "-0.368%"}
{"smiles": "COc1ccc(S(=O)(=O)N2CCCCN3[C@H](C2)[C@H](c2ccc(C4=CCCC4)cc2)[C@@H]3CO)cc1", "inhibition": "-9.53%"}
{"smiles": "C[C@H]1CN([C@@H](C)CO)S(=O)(=O)c2ccc(C#Cc3ccncc3)cc2O[C@@H]1CN(C)C(=O)Nc1ccc2c(c1)OCO2", "inhibition": "55.5% (active)"}
{"smiles": "CCCNC(=O)c1c(Cl)cnn1-c1ccc(C)cc1", "inhibition": "-130%"}
{"smiles": "N#Cc1ccc(-c2ccc([C@H]3[C@H](CO)N4C(=O)CN(C(=O)Cc5ccccc5)C[C@@H]34)cc2)cc1", "inhibition": "-6.19%"}
{"smiles": "COc1cccc(-c2ccc([C@H]3[C@H]4CN(C(=O)NC(C)C)CC(=O)N4[C@H]3CO)cc2)c1", "inhibition": "1.6%"}
{"smiles": "COCC#Cc1ccc([C@H]2[C@H](CO)N3C(=O)CN(C(=O)Nc4ccccc4F)C[C@@H]23)cc1", "inhibition": "2.04%"}
{"smiles": "CCOc1ccc(CCN2C(=O)c3cccnc3C2=O)cc1OCC", "inhibition": "9.92%"}
{"smiles": "Cc1noc(C)c1NC(=O)N(C)C[C@H]1OCCCC[C@@H](C)Oc2ccc(NS(=O)(=O)c3ccc(Cl)cc3)cc2C(=O)N([C@@H](C)CO)C[C@H]1C", "inhibition": "-7.3%"}
{"smiles": "CCOc1ccccc1N1CCN(C(=O)c2ccc3[nH]c(C)c(C)c3c2)CC1", "inhibition": "55.9% (active)"}
{"smiles": "CO[C@@H]1CN(C)C(=O)c2ccc(NC(=O)c3ccc(F)cc3)cc2OC[C@H](C)N(C)C[C@H]1C", "inhibition": "4.5%"}
{"smiles": "O=C(NCC[C@H]1CC[C@@H](NS(=O)(=O)c2cccc(Cl)c2)[C@@H](CO)O1)c1cnccn1", "inhibition": "-2.88%"}
{"smiles": "CCS(=O)(=O)N1CCC2(CC1)CN[C@H](CO)c1c2c2ccc(OC)cc2n1C", "inhibition": "8.2%"}
{"smiles": "COCC(=O)Nc1ccc2c(c1)OC[C@@H](C)N(CCc1ccccc1)C[C@H](C)[C@@H](OC)CN(C)C2=O", "inhibition": "53.4% (active)"}
{"smiles": "CCOc1ccc(OCc2ccc(C(=O)N(C)c3ccccc3)o2)cc1", "inhibition": "-36.4%"}
{"smiles": "CCOC(=O)C(=Cc1ccccc1)C(=O)c1ccccc1", "inhibition": "-15.6%"}
{"smiles": "COc1ccc(NC(=O)C2(C)Cc3c(-c4ccc(C(N)=O)cc4)ccnc3O2)cc1", "note": "(centres undefined)", "inhibition": "9.42%"}
{"smiles": "CCOC(=O)c1cccc(NC(=O)CCOc2ccccc2)c1", "inhibition": "-49.3%"}
{"smiles": "COc1cccc(CNC(=O)c2nnn(CC(=O)Nc3cc(Cl)ccc3C)c2N)c1", "inhibition": "2.98%"}
{"smiles": "C[C@H]1CCCCO[C@H](CN(C)C(=O)CCC(F)(F)F)[C@@H](C)CN([C@@H](C)CO)C(=O)c2cc(NC(=O)Cc3ccccc3)ccc2O1", "inhibition": "6.65%"}
{"smiles": "C[C@@H]1CN([C@H](C)CO)C(=O)c2cc(NS(=O)(=O)c3cn(C)cn3)ccc2O[C@@H]1CN(C)Cc1ccc(C(=O)Nc2ccccc2N)cc1", "inhibition": "-4.91%"}
{"smiles": "CC(NC(=S)Nc1ccc(OC(F)F)cc1)c1ccc(F)cc1", "note": "(centres undefined)", "inhibition": "0.035%"}
{"smiles": "OCCN1CCN(C(=S)c2ccc(-c3ccccc3)cc2)CC1", "inhibition": "69% (active)"}
{"smiles": "C[C@@H]1CN([C@@H](C)CO)C(=O)c2cc(NS(=O)(=O)c3ccccc3)ccc2O[C@@H]1CN(C)Cc1ccc(C(=O)Nc2ccccc2N)cc1", "inhibition": "57.5% (active)"}
{"smiles": "CC(=O)N1[C@H](CO)[C@H](c2ccc(-c3ccccc3)cc2)[C@H]1CNC(=O)NC(C)C", "inhibition": "0.423%"}
{"smiles": "Cn1cnc(S(=O)(=O)N[C@H]2C=C[C@H](CC(=O)NCC3CCCCC3)O[C@@H]2CO)c1", "inhibition": "-0.245%"}
{"smiles": "Cc1cccc(-n2ncc3c(=O)[nH]c(SCC(=O)Nc4cc(C)on4)nc32)c1", "inhibition": "-9.98%"}
{"smiles": "Cc1cccc(S(=O)(=O)N2C[C@@H]3[C@H](c4ccccc42)[C@@H](CO)N3C(=O)c2ccccc2)c1", "inhibition": "1.99%"}
{"smiles": "COc1ccc(/C=C2\\SC(=S)N(CCC(=O)N3CCOCC3)C2=O)cc1OC", "inhibition": "0.114%"}
{"smiles": "COc1ccc(-c2cc(NC=O)c3ncc(-c4cc(OC)c(OC)c(OC)c4)n3c2)c(OC)c1", "inhibition": "52.4% (active)"}
{"smiles": "O=C(O)CCCCCNc1ncnc2ccc(Br)cc12", "inhibition": "-0.908%"}
{"smiles": "Cc1cccc(NS(=O)(=O)c2ccc(-c3cnc(C4CC4)o3)cc2)c1", "inhibition": "53.1% (active)"}
{"smiles": "C[C@@H]1CN([C@H](C)CO)C(=O)Cc2cc(NC(=O)Nc3ccccc3)ccc2O[C@@H]1CN(C)Cc1ccc(C(F)(F)F)cc1", "inhibition": "-0.517%"}
{"smiles": "Cc1ccc2nc(-c3ccncc3)cc(C(=O)Nc3ccc(OC(F)F)cc3)c2c1", "inhibition": "54% (active)"}
{"smiles": "COc1cc(OC)c(C(=O)NCc2ccc3c(c2)OCO3)cc1OC", "inhibition": "9.01%"}
{"smiles": "COc1ccc(CNS(=O)(=O)c2cc(-c3cc(C)no3)ccc2C(C)C)cc1", "inhibition": "55.5% (active)"}
{"smiles": "Cc1nc(N2[C@H](CO)[C@H](c3ccccc3)[C@H]2CNCC2CCCCC2)sc1C", "inhibition": "-4.86%"}
{"smiles": "CCOc1ccc(C(=O)Nc2ccc(CN3CCOCC3)cc2)cc1Cl", "inhibition": "-7.97%"}
{"smiles": "COc1cccc(C#Cc2ccc([C@H]3[C@@H](CO)N(C(=O)c4ccccn4)[C@H]3C#N)cc2)c1", "inhibition": "30.6%"}
{"smiles": "Cc1ccc(S(=O)(=O)Nc2ccc3c(c2)C(=O)N([C@@H](C)CO)C[C@H](C)[C@@H](CN(C)CC2CC2)O3)cc1", "inhibition": "-3.89%"}
{"smiles": "C[C@@H]1CN([C@H](C)CO)C(=O)c2cccc(NC(=O)Nc3ccccc3)c2O[C@@H]1CN(C)C(=O)NC1CCCCC1", "inhibition": "4.76%"}
{"smiles": "CC(C)CN(C[C@@H]1N[C@@H](CO)[C@H]1c1ccccc1)C(=O)CN(C)C", "inhibition": "4.89%"}
{"smiles": "C[C@@H]1CN([C@H](C)CO)C(=O)Cc2cc(NC(=O)Nc3ccccc3)ccc2O[C@H]1CN(C)Cc1ccc(Cl)c(Cl)c1", "inhibition": "9.7%"}
{"smiles": "C[C@H]1CN([C@@H](C)CO)C(=O)c2ccccc2-c2ccccc2CO[C@@H]1CN(C)C(=O)CCN(C)C", "inhibition": "2.93%"}
